# Source: the supplement of paper PMC8728848
# Shown is part of a subset that was picked to be rich in the strongest signals.
# Legend:
# Experiment in all cases: glycan array binding signal (z-score within array); higher = stronger binding
# Details in all cases: glycan notation: IUPAC condensed, linker removed
# [1] = biological target: Fuc(a1-2)Gal(b1-3)GalNAc(a1-3)[Fuc(a1-2)]Gal(b1-4)Glc
# Method in brief: (§1)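 Arrays were curated from the Consortium for Functional Glycomics database, 3228 in total, and kept only where the protein sequence was available. Binding is expressed as a within-array Z-score. This score was averaged across arrays of the same protein sequence at different concentrations or buffers and across linkers, and negative values can be read as non-binding.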
# [2] = biological target: Fuc(a1-2)Gal(b1-3)GalNAc(b1-3)Gal
# Method in brief: as §1
# Fuc(a1-2)Gal(b1-4)GlcNAc = biological target: Fuc(a1-2)Gal(b1-4)GlcNAc
# Method in brief: as §1
# [3] = biological target: Fuc(a1-2)Gal(b1-4)GlcNAc(b1-6)GalNAc
# Method in brief: as §1
# [4] = biological target: Fuc(a1-2)[Gal(a1-3)]Gal(b1-3)GlcNAc(b1-3)GalNAc
# Method in brief: as §1
# [5] = biological target: Fuc(a1-2)[GalNAc(a1-3)]Gal(b1-4)Glc
# Method in brief: as §1
# [6] = biological target: Fuc(a1-2)[GalNAc(b1-3)]Gal
# Method in brief: as §1
# [7] = biological target: Fuc(a1-3)[Gal(b1-4)]GlcNAc(b1-2)Man(a1-3)[Fuc(a1-3)[Gal(b1-4)]GlcNAc(b1-2)Man(a1-6)]Man(b1-4)GlcNAc(b1-4)GlcNAc
# Method in brief: as §1
# [8] = biological target: Gal(a1-3)Gal(b1-3)GlcNAc(b1-3)GalNAc
# Method in brief: as §1
# [9] = biological target: Gal(b1-3)GlcNAc(a1-6)Gal(b1-4)GlcNAc
# Method in brief: as §1
# [10] = biological target: Gal(b1-3)GlcNAc(b1-3)Gal(b1-4)Glc
# Method in brief: as §1
# [11] = biological target: Gal(b1-3)GlcNAc(b1-3)Gal(b1-4)GlcNAc(b1-6)[Gal(b1-3)GlcNAc(b1-3)]Gal(b1-4)Glc
# Method in brief: as §1
# [12] = biological target: Gal(b1-3)GlcNAc(b1-6)[Gal(b1-3)]GalNAc
# Method in brief: as §1
# [13] = biological target: Gal(b1-3)[GlcNAc(b1-6)]GalNAc
# Method in brief: as §1
# [14] = biological target: Gal(b1-4)GlcNAc(b1-2)[Gal(b1-4)GlcNAc(b1-4)]Man(a1-3)[GlcNAc(b1-4)][Gal(b1-4)GlcNAc(b1-2)[Gal(b1-4)GlcNAc(b1-6)]Man(a1-6)]Man(b1-4)GlcNAc(b1-4)GlcNAc
# Method in brief: as §1
# [15] = biological target: Gal(b1-4)GlcNAc(b1-2)[Gal(b1-4)GlcNAc(b1-6)]Man(a1-6)[Gal(b1-4)GlcNAc(b1-2)Man(a1-3)]Man(b1-4)GlcNAc(b1-4)[Fuc(a1-6)]GlcNAc
# Method in brief: as §1
# [16] = biological target: Gal(b1-4)GlcNAc(b1-3)Gal(b1-3)GlcNAc
# Method in brief: as §1
# [17] = biological target: Gal(b1-4)GlcNAc(b1-3)Gal(b1-4)Glc
# Method in brief: as §1
# [18] = biological target: Gal(b1-4)GlcNAc(b1-3)Gal(b1-4)GlcNAc(b1-2)Man(a1-3)[Gal(b1-4)GlcNAc(b1-3)Gal(b1-4)GlcNAc(b1-2)Man(a1-6)]Man(b1-4)GlcNAc(b1-4)[Fuc(a1-6)]GlcNAc
# Method in brief: as §1
# [19] = biological target: Gal(b1-4)GlcNAc(b1-3)Gal(b1-4)GlcNAc(b1-3)Gal(b1-4)GlcNAc(b1-2)Man(a1-3)[Gal(b1-4)GlcNAc(b1-3)Gal(b1-4)GlcNAc(b1-3)Gal(b1-4)GlcNAc(b1-2)Man(a1-6)]Man(b1-4)GlcNAc(b1-4)[Fuc(a1-6)]GlcNAc
# Method in brief: as §1
# [20] = biological target: Gal(b1-4)GlcNAc(b1-3)Gal(b1-4)GlcNAc(b1-3)Gal(b1-4)GlcNAc(b1-3)Gal(b1-4)GlcNAc(b1-2)Man(a1-3)[Gal(b1-4)GlcNAc(b1-3)Gal(b1-4)GlcNAc(b1-3)Gal(b1-4)GlcNAc(b1-3)Gal(b1-4)GlcNAc(b1-2)Man(a1-6)]Man(b1-4)GlcNAc(b1-4)[Fuc(a1-6)]GlcNAc
# Method in brief: as §1
# [21] = biological target: Gal(b1-4)GlcNAc(b1-3)Gal(b1-4)GlcNAc(b1-3)Gal(b1-4)GlcNAc(b1-3)Gal(b1-4)GlcNAc(b1-3)Gal(b1-4)GlcNAc(b1-2)Man(a1-3)[Gal(b1-4)GlcNAc(b1-3)Gal(b1-4)GlcNAc(b1-3)Gal(b1-4)GlcNAc(b1-3)Gal(b1-4)GlcNAc(b1-3)Gal(b1-4)GlcNAc(b1-2)Man(a1-6)]Man(b1-4)GlcNAc(b1-4)[Fuc(a1-6)]GlcNAc
# Method in brief: as §1
# [22] = biological target: Gal(b1-4)GlcNAc(b1-3)Gal(b1-4)GlcNAc(b1-3)Gal(b1-4)GlcNAc(b1-3)Gal(b1-4)GlcNAc(b1-3)Gal(b1-4)GlcNAc(b1-3)Gal(b1-4)GlcNAc(b1-2)Man(a1-3)[Gal(b1-4)GlcNAc(b1-3)Gal(b1-4)GlcNAc(b1-3)Gal(b1-4)GlcNAc(b1-3)Gal(b1-4)GlcNAc(b1-3)Gal(b1-4)GlcNAc(b1-3)Gal(b1-4)GlcNAc(b1-2)Man(a1-6)]Man(b1-4)GlcNAc(b1-4)GlcNAc
# Method in brief: as §1
# [23] = biological target: Gal(b1-4)GlcNAc(b1-3)Gal(b1-4)GlcNAc(b1-3)[Gal(b1-4)GlcNAc(b1-3)Gal(b1-4)GlcNAc(b1-6)]GalNAc
# Method in brief: as §1
# Gal3S(b1-4)GlcNAc6S = biological target: Gal3S(b1-4)GlcNAc6S
# Method in brief: as §1
# [24] = biological target: GalNAc(b1-4)GlcNAc(b1-2)Man
# Method in brief: as §1
binder,measurement,setting,value
"LCA (Lens culinaris), P02870 (protein) MASLQTQMISFYLIFLSILLTTIFFFKVNSTETTSFSITKFSPDQKNLIFQGDGYTTKGKLTLTKAVKSTVGRALYSTPIHIWDRDTGNVANFVTSFTFVIDAPSSYNVADEFTFFIAPVDTKPQTGGGYLGVFNSKEYDKTSQTVAVEFDTFYNAAWDPSNKERHIGIDVNSIKSVNTKSWNLQNGERANVVIAFNAATNVLTVTLTYPNSLEEENVTSYTLNEVVPLKDVVPEWVRIGFSATTGAEFAAHEVHSWSFHSELGGTSSSKQAADA",glycan array binding signal (z-score),[1],-0.201
same,glycan array binding signal (z-score),[2],-0.218
same,glycan array binding signal (z-score),Fuc(a1-2)Gal(b1-4)GlcNAc,-0.217
same,glycan array binding signal (z-score),[3],-0.218
same,glycan array binding signal (z-score),[4],-0.238
same,glycan array binding signal (z-score),[5],-0.232
same,glycan array binding signal (z-score),[6],-0.257
same,glycan array binding signal (z-score),[7],-0.237
same,glycan array binding signal (z-score),[8],-0.227
same,glycan array binding signal (z-score),[9],-0.211
same,glycan array binding signal (z-score),[10],-0.231
same,glycan array binding signal (z-score),[11],-0.238
same,glycan array binding signal (z-score),[12],-0.231
same,glycan array binding signal (z-score),[13],-0.238
same,glycan array binding signal (z-score),[14],-0.235
same,glycan array binding signal (z-score),[15],4.72
same,glycan array binding signal (z-score),[16],-0.225
same,glycan array binding signal (z-score),[17],-0.205
same,glycan array binding signal (z-score),[18],4.42
same,glycan array binding signal (z-score),[19],4.2
same,glycan array binding signal (z-score),[20],3.87
same,glycan array binding signal (z-score),[21],3.85
same,glycan array binding signal (z-score),[22],-0.192
same,glycan array binding signal (z-score),[23],0.058
same,glycan array binding signal (z-score),Gal3S(b1-4)GlcNAc6S,-0.227
same,glycan array binding signal (z-score),[24],-0.199
